Experimental data taken from the supplement of paper PMC12282887.
± gives the standard deviation of the averaged measurements.

Tested on: E. coli BW25113 marRABp lux reporter
Assay: promoter activity interaction Z-score (Lux/OD deviation from empty-vector control); higher = stronger promoter induction by the compound
Method: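 E. coli BW25113 (wild type or ΔmarA/ΔsoxS/Δrob) carrying pTU175 luxCDABE promoter reporters was grown in LB in 384-well plates at 37°C with each of 94 compounds at 4 two-fold concentrations, in biological duplicates. Luminescence and OD600 were read every 30 min for 12 h and integrated as AUC over 8 h (0-8 h WT, 1-9 h mutants). Lux AUC was divided by OD AUC; the interaction score is the residual of a Huber robust fit of each promoter against the empty-vector control, then Z-transformed per promoter.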

Row | Structure (SMILES) | promoter activity interaction Z-score (0.062 µg/ml, genetic background: wild type) | promoter activity interaction Z-score (0.062 µg/ml, genetic background: ΔmarA) | promoter activity interaction Z-score (0.062 µg/ml, genetic background: Δrob) | promoter activity interaction Z-score (0.062 µg/ml, genetic background: ΔsoxS) | promoter activity interaction Z-score (0.12 µg/ml, genetic background: wild type) | promoter activity interaction Z-score (0.12 µg/ml, genetic background: ΔmarA) | promoter activity interaction Z-score (0.12 µg/ml, genetic background: Δrob) | promoter activity interaction Z-score (0.12 µg/ml, genetic background: ΔsoxS) | promoter activity interaction Z-score (0.25 µg/ml, genetic background: wild type) | promoter activity interaction Z-score (0.25 µg/ml, genetic background: ΔmarA) | promoter activity interaction Z-score (0.25 µg/ml, genetic background: Δrob) | promoter activity interaction Z-score (0.25 µg/ml, genetic background: ΔsoxS) | promoter activity interaction Z-score (0.49 µg/ml, genetic background: wild type) | promoter activity interaction Z-score (0.49 µg/ml, genetic background: ΔmarA) | promoter activity interaction Z-score (0.49 µg/ml, genetic background: Δrob) | promoter activity interaction Z-score (0.49 µg/ml, genetic background: ΔsoxS) | promoter activity interaction Z-score (0.62 µg/ml, genetic background: wild type) | promoter activity interaction Z-score (0.62 µg/ml, genetic background: ΔmarA) | promoter activity interaction Z-score (0.62 µg/ml, genetic background: Δrob) | promoter activity interaction Z-score (0.62 µg/ml, genetic background: ΔsoxS) | promoter activity interaction Z-score (1.2 µg/ml, genetic background: wild type) | promoter activity interaction Z-score (1.2 µg/ml, genetic background: ΔmarA) | promoter activity interaction Z-score (1.2 µg/ml, genetic background: Δrob) | promoter activity interaction Z-score (1.2 µg/ml, genetic background: ΔsoxS) | promoter activity interaction Z-score (2.5 µg/ml, genetic background: wild type) | promoter activity interaction Z-score (2.5 µg/ml, genetic background: ΔmarA) | promoter activity interaction Z-score (2.5 µg/ml, genetic background: Δrob) | promoter activity interaction Z-score (2.5 µg/ml, genetic background: ΔsoxS) | promoter activity interaction Z-score (5 µg/ml, genetic background: wild type) | promoter activity interaction Z-score (5 µg/ml, genetic background: ΔmarA) | promoter activity interaction Z-score (5 µg/ml, genetic background: Δrob) | promoter activity interaction Z-score (5 µg/ml, genetic background: ΔsoxS)
1 | CN(C)c1ccc(O)c2c1C[C@H]1C[C@H]3[C@H](N(C)C)C(O)=C(C(N)=O)C(=O)[C@@]3(O)C(O)=C1C2=O [Minocycline] | -0.0844 ± 0.21 | 0.0361 ± 0.21 | 0.129 ± 0.094 | -0.0813 ± 0.0076 | 0.341 ± 0.081 | 0.0649 ± 0.098 | 0.115 ± 0.4 | 0.221 ± 0.22 | 0.449 ± 0.55 | 0.264 ± 0.17 | 0.436 ± 0.19 | 0.173 ± 0.13 | 3.58 ± 0.53 | 3.1 ± 1.2 | 1.07 ± 0.62 | 2.67 ± 0.47 | – | – | – | – | – | – | – | – | – | – | – | – | – | – | – | –
2 | CN[C@@H]1[C@H](O)[C@H](NC)[C@H]2O[C@@]3(O)C(=O)C[C@@H](C)O[C@H]3O[C@@H]2[C@H]1O [Spectinomycin] | – | – | – | – | – | – | – | – | – | – | – | – | – | – | – | – | 0.174 ± 0.026 | 0.168 ± 0.75 | 0.332 ± 0.41 | -0.125 ± 0.11 | 0.433 ± 0.052 | 0.324 ± 0.39 | 0.402 ± 0.72 | 0.018 ± 0.043 | 0.0652 ± 0.25 | -0.102 ± 0.25 | -0.0628 ± 0.069 | -0.128 ± 0.04 | 0.205 ± 0.44 | 0.687 ± 1.1 | 0.305 ± 0.34 | 0.00851 ± 0.23
